Test results as given in PubChem BioAssay (EPA / NIEHS).
Where “and” joins values, the source holds several entries; their conditions need not be identical. Equal values may be shown once. Inconclusive results are not listed. The source holds several records for some structures; these can differ, active in one and inactive in another. Calls of active or inactive are those of the source. The calls were made as follows, unless noted: active = hit-call score of the fitted dose curve at least 0.9, where 1 is the maximum; inactive = score below 0.9.

Tests used:
[1] = read-out: Collagen I, COL1A1 (gene 1277); test: BSK_MyoF_CollagenI: BioMAP Diversity Plus: MyoF Assay for Collagen I Biomarker Activity (AID 2284238); settings: primary human lung fibroblasts
Procedure, shortened: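 Primary human lung fibroblasts (MyoF system) treated 24 h; Collagen I quantified by ELISA and fitted in positive direction against DMSO. Parallel SRB total-protein staining assessed overt cytotoxicity.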

[2] = read-out: Collagen III, COL3A1 (gene 1281); test: BSK_MyoF_CollagenIII: BioMAP Diversity Plus: MyoF Assay for Collagen III Biomarker Activity (AID 2284239); settings: primary human lung fibroblasts
Procedure, shortened: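 Primary human lung fibroblasts (BioMAP MyoF system) exposed 24 h. Collagen III measured by ELISA; positive-direction fit relative to DMSO.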

[3] = CCTE_Mundy_HCI_hNP1_Casp3_7: CCTE's Caspase-Glo 3/7 Assay in human neuroprogenitor cells for Apoptosis, Mundy Lab (AID 2284240)
Procedure, shortened: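 Neuroepithelial-lineage stem cells from WA09 embryonic cells were treated with chemicals after 40–44 h of culture. Twenty-four hours later, caspase-3/7 activation was detected luminescently after a 30 min room-temperature reagent step, with DMSO as baseline.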

[4] = CCTE_Mundy_HCI_hNP1_CellTiter: CCTE's Cell Titer-Glo 2 Assay in human neuroprogenitor cells for Viability, Mundy Lab (AID 2284241; active = hit-call score of the fitted dose curve at least 0.9, where 1 is the maximum)
Procedure, shortened: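 Measures ATP content in human neural progenitors derived from WA09 embryonic cells. Read-out at 26.5 hours after dosing, with DMSO serving as the negative control and baseline.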

[5] = read-out: Interleukin 17F (IL17F), IL17F (gene 112744); test: BSK_BT_xIL17F: BioMAP Diversity Plus: BT Assay for Interleukin 17F (IL17F) Biomarker Activity (AID 2284243); settings: primary human B cells with PBMC
Procedure, shortened: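 Human PBMC co-cultured with B cells, compound exposure 24 h; secreted IL-17F quantified by Luminex xMAP, referenced to DMSO control. PBMC viability measured in parallel by Alamar Blue reduction.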

[6] = read-out: Actin alpha 1 (ACTA1), ACTA1 (gene 58); test: BSK_MyoF_ACTA1: BioMAP Diversity Plus: MyoF Assay for Actin alpha 1 (ACTA1) Biomarker Activity (AID 2284244); settings: primary human lung fibroblasts
Procedure, shortened: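 Measured by ELISA: alpha-smooth muscle actin in human primary lung fibroblasts 24 h after dosing, with DMSO as baseline and upward signal change as the fitted direction.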

[7] = read-out: Interleukin 2 (IL2), IL2 (gene 3558); test: BSK_BT_xIL2: BioMAP Diversity Plus: BT Assay for Interleukin 2 (IL2) Biomarker Activity (AID 2284245); settings: primary human B cells with PBMC
Procedure, shortened: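 Secreted interleukin-2 from human B cell/PBMC co-cultures, measured 24 h post-dosing by Luminex multiplex immunoassay. Upward-direction curve fitting against DMSO baseline.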

[8] = read-out: Collagen IV, COL4A1 (gene 1282); test: BSK_MyoF_CollagenIV: BioMAP Diversity Plus: MyoF Assay for Collagen IV Biomarker Activity (AID 2284247); settings: primary human lung fibroblasts
Procedure, shortened: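 Activity is scored as a signal increase over DMSO in an ELISA for Collagen IV, measured on human lung fibroblasts at 24 h after chemical treatment. Cytotoxicity is checked in parallel cultures by sulforhodamine B total-protein staining.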

[9] = read-out: Monokine induced gamma interferon (MIG), CXCL9 (gene 4283); test: BSK_KF3CT_MIG: BioMAP Diversity Plus: KF3CT Assay for Monokine induced gamma interferon (MIG) Biomarker Activity (AID 2284248); settings: primary human keratinocytes with fibroblasts
Procedure, shortened: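 Human keratinocyte–foreskin fibroblast co-culture; MIG measured by ELISA 24 h after chemical dosing, fitted upward versus DMSO. Cytotoxicity was assessed in parallel cultures by SRB total-protein staining read at 560 nm.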

[10] = read-out: Collagen I, COL1A1 (gene 1277); test: BSK_hDFCGF_CollagenI: BioMAP Diversity Plus: hDFCGF Assay for Collagen I Biomarker Activity (AID 2284250); settings: primary human foreskin fibroblasts
Procedure, shortened: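 Cells were primary human foreskin fibroblasts treated for 24 h. Collagen I levels were then determined by ELISA and compared against DMSO controls.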

[11] = read-out: Interferon-inducible T-cell alpha chemoattractant (ITAC), CXCL11 (gene 6373); test: BSK_hDFCGF_ITAC: BioMAP Diversity Plus: hDFCGF Assay for Interferon-inducible T-cell alpha chemoattractant (ITAC) Biomarker Activity (AID 2284251); settings: primary human foreskin fibroblasts
Procedure, shortened: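 ELISA readout of I-TAC after 24 h chemical exposure; human dermal foreskin fibroblast primary cells. Positive-direction fitting vs DMSO baseline. Parallel SRB total-protein staining (0.1% SRB after 10% TCA fixation, 560 nm) flags cytotoxicity.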

[12] = read-out: Plasminogen activator inhibitor-1 (PAI1), SERPINE1 (gene 5054); test: BSK_KF3CT_PAI1: BioMAP Diversity Plus: KF3CT Assay for Plasminogen activator inhibitor-1 (PAI1) Biomarker Activity (AID 2284252); settings: primary human keratinocytes with fibroblasts
Procedure, shortened: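 Signal is PAI-1 detected by ELISA in a human skin-derived keratinocyte/fibroblast co-culture, 24 h after dosing; DMSO served as negative control and baseline.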

[13] = read-out: Monocyte Chemoattractant Protein-1 (MCP1), CCL2 (gene 6347); test: BSK_IMphg_MCP1: BioMAP Diversity Plus: IMphg Assay for Monocyte Chemoattractant Protein-1 (MCP1) Biomarker Activity (AID 2284253); settings: primary human endothelial cells with macrophages
Procedure, shortened: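 Human venular endothelial cells co-cultured with macrophages; MCP-1 measured by ELISA 24 hours post-dose and fitted against DMSO. Cytotoxicity monitored by SRB total-protein staining in parallel cultures.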

[14] = read-out: Interleukin-8 (IL8), CXCL8 (gene 3576); test: BSK_KF3CT_IL8: BioMAP Diversity Plus: KF3CT Assay for Interleukin-8 (IL8) Biomarker Activity (AID 2284254); settings: primary human keratinocytes with fibroblasts
Procedure, shortened: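 Human keratinocyte/foreskin fibroblast co-culture dosed 24 h; IL-8 measured by ELISA relative to DMSO. Parallel cultures stained with SRB for total protein to flag cytotoxicity.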

[15] = read-out: Macrophage Inflammatory Protein-1 Alpha (MIP1a), CCL3 (gene 6348); test: BSK_IMphg_MIP1a: BioMAP Diversity Plus: IMphg Assay for Macrophage Inflammatory Protein-1 Alpha (MIP1a) Biomarker Activity (AID 2284255); settings: primary human endothelial cells with macrophages
Procedure, shortened: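 Co-culture of human venular endothelial cells and macrophages exposed to compounds for 24 h; MIP-1a measured by ELISA relative to DMSO. Cytotoxicity assessed in parallel cultures by sulforhodamine B total-protein staining at 560 nm.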

[16] = read-out: Plasminogen activator inhibitor-1 (PAI1), SERPINE1 (gene 5054); test: BSK_MyoF_PAI1: BioMAP Diversity Plus: MyoF Assay for Plasminogen activator inhibitor-1 (PAI1) Biomarker Activity (AID 2284256); settings: primary human lung fibroblasts
Procedure, shortened: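 Primary human lung fibroblasts treated with chemical for 24 h; PAI-1 levels quantified by ELISA relative to DMSO. Cytotoxicity was assessed in parallel cultures by SRB total-protein staining (0.1% SRB after 10% TCA fixation, 560 nm).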

CD69, CD69 (gene 969) = test: BSK_IMphg_CD69: BioMAP Diversity Plus: IMphg Assay for CD69 Biomarker Activity (AID 2284257); settings: primary human endothelial cells with macrophages
Procedure, shortened: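 Human venular endothelial cells co-cultured with macrophages; CD69 quantified by ELISA 24 h after compound addition. Activity fitted in the positive direction relative to DMSO baseline; cytotoxicity tracked in parallel cultures via SRB total-protein staining.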

[17] = read-out: Basic fibroblast growth factor (bFGF), FGF2 (gene 2247); test: BSK_MyoF_bFGF: BioMAP Diversity Plus: MyoF Assay for Basic fibroblast growth factor (bFGF) Biomarker Activity (AID 2284246); settings: primary human lung fibroblasts
Procedure, shortened: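 In this multiplexed cell system, lung fibroblasts (human primary) receive test chemical for 24 h before ELISA detection of bFGF; DMSO defines baseline and the analysis direction is positive.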

Measured: AC50

CCN(CCO)S(=O)(=O)C(F)(F)C(F)(F)C(F)(F)C(F)(F)C(F)(F)C(F)(F)C(F)(F)C(F)(F)F
active: [1] 19.9 µM and 20.3 µM | [2] 18.9 µM and 23.2 µM | [5] 13 µM and 12.6 µM | [6] 19.5 µM | [7] 26.7 µM and 25.7 µM | [9] 22.7 µM and 31.6 µM | [11] 34.8 µM and 24.3 µM | [12] 17.7 µM and 8.86 µM | [14] 5.61 µM | [15] 1.54 µM and 12.7 µM | [16] 55.1 µM | CD69, CD69 (gene 969) 6.74 µM
inactive: [3] | [4] | [6] | [8] | [10] | [13] | [14] | [16] | CD69, CD69 (gene 969)

FC(F)(F)C(F)(F)C(F)(F)C(F)(F)C(F)(F)C(F)(F)CC[Si](Cl)(Cl)Cl
not listed: [3] | [4]
inactive: all other assays above

CCOC(=O)CC(=O)C(F)(F)C(F)(F)F
not listed: [3] | [4] | [15]
inactive: all other assays above

O=C(O)CCC(F)(F)C(F)(F)C(F)(F)C(F)(F)C(F)(F)C(F)(F)C(F)(F)F
inactive: [1] | [2] | [3] | [4] | [5] | [6] | [7] | [8] | [9] | [10] | [11] | [12] | [13] | [14] | [16] | CD69, CD69 (gene 969)
active: [7] 2.38 µM | [14] 4.26 µM

NC(=O)C(F)(F)C(F)(F)C(F)(F)C(F)F
not listed: [3] | [4]
inactive: all other assays above

O=S(=O)(O)CCC(F)(F)C(F)(F)C(F)(F)C(F)(F)C(F)(F)C(F)(F)C(F)(F)C(F)(F)F
inactive: [1] | [2] | [3] | [5] | [6] | [7] | [8] | [9] | [10] | [11] | [12] | [13] | [14] | [16] | CD69, CD69 (gene 969)
active: [11] 30 µM | [14] 30 µM | CD69, CD69 (gene 969) 30 µM

OCCCCC(F)(F)C(F)(F)C(F)(F)C(F)(F)F
inactive: [1] | [2] | [3] | [4] | [5] | [6] | [7] | [17] | [8] | [9] | [10] | [11] | [12] | [13] | [14] | [16] | CD69, CD69 (gene 969)
active: [5] 21.7 µM

CCOC(C=C(C)CCC=C(C)C)OCC
inactive: [5] | [7] | [8]
active: [1] 30 µM | [2] 20 µM | [6] 7.77 µM | [17] 30.7 µM | [16] 20 µM

NS(=O)(=O)C(F)(F)C(F)(F)C(F)(F)C(F)(F)C(F)(F)C(F)(F)F
active: [8] 25.5 µM and 20.4 µM | [11] 43.1 µM and 39.1 µM | [13] 22.3 µM | CD69, CD69 (gene 969) 21.7 µM and 30 µM
inactive: [1] | [2] | [5] | [6] | [7] | [9] | [10] | [12] | [13] | [14] | [16]

OCC(O)CC(F)(F)C(F)(F)C(F)(F)C(F)(F)F (stereo unspecified)
not listed: [3] | [4] | [17]
inactive: all other assays above

CCN(CC)c1ccc(C=O)c(O)c1
inactive: [1] | [2] | [5] | [6] | [7] | [8]
active: [16] 20 µM

CCN=C1C=CC(=C(c2ccc(N(CC)CC)cc2)c2ccc(N(CC)CC)cc2)c2ccccc21
inactive: [10] | [14]
active: [9] 2.63 µM and 2.31 µM | [11] 704 nM and 1.12 µM | [12] 1.64 µM and 1.56 µM | [14] 2.34 µM

Cc1cc(C)c(O)c(C(C)(C)C)c1
active: [1] 30.6 µM | [2] 30.5 µM | [6] 29.8 µM | [8] 32.4 µM | [16] 36.4 µM
inactive: [5] | [7]

CC(C)CCCC(C)CCO (stereo unspecified)
inactive: [5] | [7] | [8] | [16]
active: [1] 31.6 µM | [2] 35.3 µM | [6] 30.9 µM

NCC(F)(F)C(F)(F)C(F)(F)C(F)(F)C(F)(F)C(F)(F)C(F)(F)C(F)(F)F
not listed: [3] | [4] | [15] | [17]
inactive: all other assays above
